# Measured values taken from the supplement of paper PMC12350171.
# Counter-ions that a name gives are not always drawn. Unmarked numbers belong to inactive results.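 How the source made its calls: active = AUC significantly below DMSO controls by Student t-fit with adjusted P under 0.01; inactive = not significantly reduced.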
# Tested on: Haemophilus parainfluenzae
# Experiment: growth AUC normalised to DMSO control (fraction of control); higher = less growth inhibition, active = hit call of the paper
# Details: 20 µM
# In short: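 For the AUC endpoint, growth curves were integrated by the trapezoidal rule up to the exponential-to-stationary transition and normalised to DMSO controls on the same plate. The curves came from OD578 readings taken hourly for 24 h, in three biological replicates. Pathogens had been passaged anaerobically twice and inoculated at an OD578 of 0.01 into pre-reduced mGAM plates carrying 20 μM compound and 1% DMSO, sealed with breathable membranes. Medium for Haemophilus parainfluenzae also contained hemin and NAD.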
row,SMILES,growth AUC normalised to DMSO control
1,CC(=O)[C@H]1CC[C@H]2[C@@H]3C=CC4=CC(=O)CC[C@@]4(C)[C@@H]3CC[C@]12C [Dydrogesterone],1.02
2,"CC(C)NC[C@@H](O)COc1ccc(CC(N)=O)cc1 [(R,+) Atenolol]",0.98
3,Cc1c(Cl)cccc1Nc1ccccc1C(=O)O [Tolfenamic acid],0.852 (active)
4,CC(=O)N(CC(O)CN(C(C)=O)c1c(I)c(C(=O)NCC(O)CO)c(I)c(C(=O)NCC(O)CO)c1I)c1c(I)c(C(=O)NCC(O)CO)c(I)c(C(=O)NCC(O)CO)c1I (centres undefined) [Iodixanol],0.976
5,NC[C@H]1O[C@H](O[C@H]2[C@H](O[C@@H]3O[C@H](CO)[C@@H](O)[C@H]3O)[C@@H](O)[C@H](N)C[C@@H]2N)[C@H](N)[C@@H](O)[C@@H]1O [Ribostamycin sulfate salt],0.812 (active)
6,O=c1cc(-c2ccc(O)c(O)c2)oc2cc(O)cc(O)c12 [Luteolin],1.02
7,CC(C(=O)O)c1ccc(C(=O)c2ccccc2)s1 (centres undefined) [Tiaprofenic acid],1
8,COC(=O)Nc1nc2cc(C(=O)c3ccccc3)ccc2[nH]1 [Mebendazole],0.983
9,C[C@@H]1CN(c2c(F)c(N)c3c(=O)c(C(=O)O)cn(C4CC4)c3c2F)C[C@H](C)N1 [Sparfloxacin],0.0765 (active)
10,C#C[C@]1(OC(C)=O)CC[C@H]2[C@@H]3CCC4=CC(=NO)CC[C@@H]4[C@H]3CC[C@@]21CC (mixture of isomers) [Norgestimate],0.908
11,CC[C@H]1OC(=O)[C@H](C)[C@@H](O[C@H]2C[C@@](C)(OC)[C@@H](O)[C@H](C)O2)[C@H](C)[C@@H](O[C@@H]2O[C@H](C)C[C@H](N(C)C)[C@H]2O)[C@](C)(O)C[C@@H](C)/C(=N\OCOCCOC)[C@H](C)[C@@H](O)[C@]1(C)O [Roxithromycin],0.1 (active)
12,CN(C)CCCN1c2ccccc2CCc2ccccc21 [Imipramine hydrochloride],0.923
13,O=C(CCCN1CC=C(n2c(=O)[nH]c3ccccc32)CC1)c1ccc(F)cc1 [Droperidol],0.995
14,CCN(CC)CC#CCOC(=O)C(O)(c1ccccc1)C1CCCCC1 (centres undefined) [Oxybutynin chloride],0.952
15,CCC[C@@H]1C[C@@H](C(=O)N[C@@H]([C@H]2O[C@H](SC)[C@H](O)[C@@H](O)[C@H]2O)[C@H](C)Cl)N(C)C1 [Clindamycin hydrochloride],0.0463 (active)
16,Cc1c(N(C)C)c(=O)n(-c2ccccc2)n1C [Amidopyrine],1.01
17,CC(C)(Oc1ccc(CCNC(=O)c2ccc(Cl)cc2)cc1)C(=O)O [Bezafibrate],0.984
18,CC(=O)O[C@H]1C[C@@H]2CC[C@@H]3[C@H](CC[C@@]4(C)[C@H]3C[C@H]([N+]3(C)CCCCC3)[C@@H]4OC(C)=O)[C@@]2(C)C[C@@H]1N1CCCCC1 [Vecuronium bromide],1.05
19,NC[C@H]1CC[C@H](C(=O)O)CC1 [Tranexamic acid],1.04
20,CC(NCCC(c1ccccc1)c1ccccc1)c1ccccc1 (centres undefined) [Fendiline hydrochloride],0.986

row,SMILES,growth AUC normalised to DMSO control
1,OC(CCN1CCCCC1)(c1ccccc1)C1CC2C=CC1C2 (centres undefined) [Biperiden hydrochloride],0.95
2,CN1CCOC(c2ccccc2)c2ccccc2C1 (centres undefined) [Nefopam hydrochloride],1
3,NNCCc1ccccc1 [Phenelzine sulfate],1.02
4,CC(CN1c2ccccc2Sc2ccccc21)N(C)C (centres undefined) [Promethazine hydrochloride],0.954
5,Cn1c(=O)c2[nH]cnc2n(C)c1=O [Aminophylline],1.04
6,O=C(O)CCc1nc(-c2ccccc2)c(-c2ccccc2)o1 [Oxaprozin],1.08
7,CCN(CC)C(=S)SSC(=S)N(CC)CC [Disulfiram],0.979
8,C#Cc1cccc(Nc2ncnc3cc(OCCOC)c(OCCOC)cc23)c1 [Erlotinib],1.04
9,"CCc1cc(Cl)c(OC)c(C(=O)NC[C@@H]2CCCN2CC)c1O [(S,-) Eticlopride hydrochloride]",0.958
10,CC(=O)Oc1ccccc1C(=O)Oc1ccccc1C(=O)O [Acetylsalicylsalicylic acid],0.885
11,c1ccc(CC2=NCCN2)cc1 [Tolazoline hydrochloride],1.03
12,C=CC[N@@+]12CC[C@@]34c5ccccc5N5/C=C6/[C@H]7C[C@H]8[C@@]9(CC[N@@+]8(CC=C)C/C7=C/CO)c7ccccc7N(/C=C(/[C@@H](C[C@@H]31)/C(=C\CO)C2)[C@H]54)[C@@H]69 [Alcuronium chloride],1
13,CO[C@H]1/C=C/O[C@@]2(C)Oc3c(C)c(O)c4c(O)c(c(/C=N/N5CCN(C6CCCC6)CC5)c(O)c4c3C2=O)NC(=O)/C(C)=C\C=C\[C@H](C)[C@H](O)[C@@H](C)[C@@H](O)[C@@H](C)[C@H](OC(C)=O)[C@@H]1C [Rifapentine],0.0302 (active)
14,Clc1ccc(C(Cn2ccnc2)OCc2ccsc2Cl)c(Cl)c1 (centres undefined) [Tioconazole],0.934
15,C[C@@H]1CCC[C@H](C)N1NC(=O)c1ccc(Cl)c(S(N)(=O)=O)c1 [Clopamide],0.984
16,CCOC1O[C@H]([C@@H](COCc2ccccc2)OCc2ccccc2)[C@H](OCc2ccccc2)[C@H]1O (some centres undefined) [Tribenoside],0.941
17,Cc1cc(=O)n(-c2ccccc2)n1C [Antipyrine],0.988
18,O=C(O)CN(CCN(CC(=O)O)CC(=O)O)CCN(CC(=O)O)CC(=O)O [Pentetic acid],1.02
19,CC1c2cccc(O)c2C(O)=C2C(=O)C3(O)C(O)=C(C(N)=O)C(=O)C(N(C)C)C3C(O)C21 (centres undefined) [Doxycycline hydrochloride],0.0238 (active)
